MCF10A rereplic: inducers of DNA re-replication in MCF 10A breast cells. AID 624296. Potency, µM (top dose mostly 46.1 µM), for the others: at the highest dose activity, positive = re-replication, most hits filed as activators. MCF 10A DNA re-replication, Hoechst nuclear intensity, 48 h. 350,000 compounds, 2.9% hits; note: % of control where 0% means no effect; nearly all actives have a fitted effect of over 50% in size
RGS4 inhibitor: blocks human RGS4-accelerated GTP hydrolysis; 390,000 compounds, 0.039% hits; AID 504845; Potency, µM (highest dose often 114 µM), for the others: at the highest dose activity change, negative = inhibition, usual class: inhibitors; Transcreener GDP fluorescence polarization, RGS4-accelerated GTP hydrolysis; P49798; note: % is set by controls: 0 for no effect and ±100 for the full control effect; nearly all actives have a fitted effect of over 75% in size
Target sequence (P49798 whole entry, looked up): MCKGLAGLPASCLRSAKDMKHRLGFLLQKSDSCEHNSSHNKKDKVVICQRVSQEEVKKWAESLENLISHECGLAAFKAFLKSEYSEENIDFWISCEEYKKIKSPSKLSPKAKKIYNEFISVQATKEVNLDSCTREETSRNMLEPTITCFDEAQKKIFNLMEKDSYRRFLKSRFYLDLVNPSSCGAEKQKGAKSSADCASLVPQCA
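MLSMR compounds (23 nl, pin-transferred) preincubated 10 min at room temperature with a 500nM (2x) first reagent, then RGS4 at 900nM (2x) plus Transcreener GDP mix added; fluorescence polarization (620/688 nm) read before and after 90 min at 30 °C.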
SW480 rerep: induces DNA re-replication in SW480 colon adenocarcinoma cells; SW480 DNA re-replication, Hoechst DNA content imaging, 48 h; Potency, µM (top dose mostly 46.1 µM), for inactives: at the highest dose re-replication activation, most hits filed as activators; 340,000 compounds, 1.8% hits; AID 624297; note: % of control where 0% means no effect; nearly all actives have a fitted effect of over 55% in size
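Per well, 250 cells were exposed to pinned compound for 48 hr. Nuclear DNA was visualised with Hoechst (40 min, 37 C) and total object intensity recorded by fluorescence scanning.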
TSG101-PTAP inh: blocks PTAP/TSG101 interaction to inhibit HIV-1 budding; 340,000 tested, under 10 active; Fluorescence polarization, FITC-PTAP peptide / Tsg101 binding; AID 493005; Potency, µM (doses to about 115 µM), for the others: at the top dose activity change, negative = inhibition, actives largely listed as inhibitors; Q99816; active = well fitted inhibition curve with a large enough effect in the main read-out, with a control signal flat, not every such curve was filed as active; inconclusive = small, poorly fitted or top-dose-only effect, or effect the other way, or a change in a side signal; inactive = no such curve, though single readings can be large or run the other way; note: % of control where 0% means no effect
Target sequence (Q99816 whole entry, looked up): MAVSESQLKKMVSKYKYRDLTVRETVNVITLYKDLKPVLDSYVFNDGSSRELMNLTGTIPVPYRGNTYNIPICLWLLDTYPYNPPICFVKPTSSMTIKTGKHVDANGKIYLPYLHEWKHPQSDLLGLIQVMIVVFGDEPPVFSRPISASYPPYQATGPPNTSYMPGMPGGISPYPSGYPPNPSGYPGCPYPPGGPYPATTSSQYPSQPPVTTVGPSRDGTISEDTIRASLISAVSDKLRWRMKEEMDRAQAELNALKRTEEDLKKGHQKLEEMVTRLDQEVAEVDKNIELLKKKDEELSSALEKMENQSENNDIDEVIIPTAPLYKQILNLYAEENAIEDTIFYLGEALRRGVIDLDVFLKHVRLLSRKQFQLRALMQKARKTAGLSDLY
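FP read-out: FITC-PTAP peptide, 50 nM final, binding Tsg101 binding domain, 10 uM final; 20 min, r.t.; 10 mM HEPES pH 7.5, 0.15 M NaCl, 0.01% Tween 20, 3 mM EDTA, 0.1 mM TCEP.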
KB-3-1 cytotox: KB-3-1 parental cell cytotoxicity; 400,000 compounds, 1.4% hits; Potency, µM (top dose mostly 46.1 µM), usual class: cytotoxic; KB-3-1 viability, CellTiter-Glo ATP luminescence, 72 h; note: % is set by controls: 0 for no effect and ±100 for the full control effect; nearly all actives have a fitted effect of over 60% in size
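Viability of parental KB-3-1 cells, measured by CellTiter-Glo luminescence, followed a 72 h incubation at 37 °C with pinned compounds in phenol-red-free DMEM containing 10% FBS.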
KB-V1 MDR tox: kills drug-selected multidrug resistant KB-V1 cells; 400,000 compounds, 3.4% hits; Potency, µM (series often up to 46.1 µM), actives largely listed as cytotoxic; AID 1347076; KB-V1 MDR cells viability, CellTiter-Glo, 72 h; note: % is set by controls: 0 for no effect and ±100 for the full control effect; nearly all actives have a fitted effect of over 60% in size
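KB-V1 cells (P-gp-expressing MDR subline of KB-3-1) in phenol-red-free DMEM with 10% FBS were exposed to library compounds over a concentration series for 72 h at 37 degrees C. Viability read by CellTiter-Glo luminescence; concentration-effect curves fitted after normalization.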
Active calls of the source: *; i = inactive; ? = inconclusive; · = not tested or not shown; [ ] = another dose, or the depositor's remark. Shown are actives, neighbours in structure and some others; about 6.6% of the full set was active somewhere. Unless noted, calls come from the whole dose curve; as a rule, active = well fitted curve in the direction sought with a large enough effect; inconclusive = small, poorly fitted or top-dose-only effect, or another doubt; inactive = no such curve, though single readings can be large; an effect the other way counts as inactive or inconclusive. Potency is the fitted concentration of half-maximal effect.

SMILES | MCF10A rereplic | RGS4 inhibitor | SW480 rerep | TSG101-PTAP inh | KB-3-1 cytotox | KB-V1 MDR tox
COc1ccc(-c2c(-c3cc(OC)cc(OC)c3)n(C)c3ccc(-c4cnc(OC)nc4)cc23)cc1 | -3% | 26% | 12% | -7% | i | i
CCCCOC(=O)c1ccc(NC(=O)CSc2nc3c(c(=O)[nH]2)CCC3)cc1 | · | -18% | · | · | i | i
CCOC(=O)C(=C1Nc2ccccc2N1)n1c(-c2cccnc2)nc2ccccc21 | · | · | · | · | ? | 21µM*
O=S(=O)(c1ccc(Cl)cc1)N1CCN(c2nc(Nc3cc(Cl)ccc3O)nc3ccccc23)CC1 | · | 5%[80.7 µM] | · | · | · | ·
COc1cccc(Cn2c(Cn3c(-c4cnccn4)nc4ccccc43)nc3ccccc32)c1 | · | · | · | · | i | ?
CCOC(=O)c1cccc(Nc2ccc3cc(S(=O)(=O)N4CCCCC4)ccc3n2)c1 | · | 9% | · | · | ? | ?
COC(=O)c1ccc(CNC(=O)c2ccc(S(=O)(=O)N3CCCC(C)C3)cc2)cc1 (stereo unspecified) | -1% | -25% | -5% | -3% | i | 16µM*
CCCCn1c(=O)n(-c2cc(OC)ccc2OC)c(=O)c2c3c(sc21)CN(C(C)=O)CC3 | · | 23% | · | · | i | ?
CCOc1ccc(OCC)c(-c2c(=O)n(OCc3ccccc3Br)c3ccccc3[n+]2[O-])c1 | -14% | -4% | ? | -2% | i | i
Cc1cccc(N2CCN(C(=O)Cn3c(=O)c4cccn4c4ccc(F)cc43)CC2C)c1 (stereo unspecified) | · | -16% | · | · | · | ·
COc1cc2nc(C3CCC3)nc(N3CCN(c4ccccn4)CC3)c2cc1OC | ? | 0% | 1% | 1% | ? | ?
O=S(=O)(Nc1nc(CN2CCOCC2)nc2sc3c(c12)CCCC3)c1cc(F)ccc1F | 2% | -3% | 3% | 0% | i | 10µM*
O=C1/C(=C\c2cccnc2)SC(=S)N1C1CCS(=O)(=O)C1 (stereo unspecified) | 15µM* | -53% | ? | -4% | ? | i
CC1CCN(S(=O)(=O)c2ccc(C(=O)Nc3nnc(C4CC4)o3)cc2)CC1 | ? | 2% | 13µM* | -13% | ? | i
COc1ccc(N(C)S(=O)(=O)c2cccc(C(=O)Nc3nnc(C)s3)c2)cc1 | ? | 14% | -13% | -4% | i | i
CCOC(=O)c1cccc(NC(=O)/C=C/c2ccc([N+](=O)[O-])cc2)c1 | 18% | -10% | -1% | -1% | i | 4.1µM*
O=C(CN1CCN(Cc2ccccc2)CC1)Nc1cccc(C(F)(F)F)c1 | 13% | 37% | 1% | -1% | i | 16µM*
COc1ccc2[nH]c(=O)c(CN(C(=O)NC3CCCCC3)C3CCCCC3)cc2c1 | 2% | 16% | 16% | -4% | ? | 10µM*
COc1cccc(CNc2nc3cc(-c4ccc(F)cc4)sc3c(=O)n2C)c1OC | · | · | · | · | i | i
Cc1ccc(N(C)C(=O)C2CCN(S(=O)(=O)c3c(C)noc3/C=C/c3c(C)cc(C)cc3C)CC2)cc1 | · | 19% | · | · | · | ·
CNc1ccccc1C(C)(C)c1cc(-c2cccc([N+](=O)[O-])c2)no1 | ? | -6% | ? | 1% | i | i
COc1ccc(C(=O)CCC(=O)Nc2cccc(Cl)c2)cc1 | -2% | 11% | 2% | 2% | i | i
CCOC(=O)c1[nH]c(C)c(C(=O)Nc2cc(Cl)ccc2C)c1C | ? | 1% | 0.82µM* | 0% | ? | 0.46µM*
CC(=O)c1ccc(N2C(=O)Nc3ccccc3S2(=O)=O)cc1 | · | 37% | · | · | i | i
CCNC(=S)N(CCc1c(C)[nH]c2ccc(Cl)cc12)Cc1ccco1 | ? | 17% | 18µM* | -8% | 23µM* | i
SMILES | MCF10A rereplic | RGS4 inhibitor | SW480 rerep | TSG101-PTAP inh | KB-3-1 cytotox | KB-V1 MDR tox
COc1ccccc1C(=O)Nc1nc(-c2ccc(S(=O)(=O)N3CCOCC3)cc2)cs1 | ? | -46% | 7% | -7% | 15µM* | 4.6µM*
O=S(=O)(Nc1nc2ccccc2[nH]1)c1ccccc1 | -1% | 13% | -1% | -2% | i | 21µM*
Cc1ccc(-n2nnnc2SCC(=O)NNC(=O)c2ccco2)c(C)c1 | 21µM* | -12% | -15% | -3% | i | i
Cc1ccc(CSCCNC(=O)c2ccc(Cl)c(S(=O)(=O)N3CCOCC3)c2)cc1 | 7% | -5% | 1% | -5% | 21µM* | 3.7µM*
CCc1cccc(C)c1NC(=O)c1cnn(-c2ccc(F)cc2)c1-n1cccc1 | · | -14% | · | · | ? | ?
COc1ccc(-c2ccc(CCC(=O)O)o2)cc1 | ? | ? | ? | 0% | ? | i
O=C(NCC(c1cccnc1)N1CCc2ccccc21)c1ccc(F)cc1 (stereo unspecified) | · | 0% | · | · | i | ?
CCN(CC)S(=O)(=O)c1ccc(C)c(NC(=O)CSc2nc3ccccc3[nH]2)c1 | 1% | -10% | · | -4% | i | ?
CCn1c2c(c3cc(OCC(C)C)ccc31)CCCC2=O | -1% | -3% | -7% | -4% | i | i
Cc1ccc2nc(CSc3nnc(-c4ccco4)n3-c3ccccc3)cc(=O)n2c1 | 4% | 4% | 24% | -3% | i | 10µM*
Cc1nc2ccc(S(=O)(=O)NCC(=O)NC(C)c3ccccc3)cc2s1 (stereo unspecified) | 0.65µM* | 4% | -21% | -5% | i | i
CC1(C)C(=O)N(CC(=O)Nc2ccc(OC(F)(F)F)cc2)c2ccccc21 | · | -16% | · | · | i | i
Cc1cc(NC(=O)CN2C(=O)CSc3ccc(S(=O)(=O)N(C)C)cc32)ccc1Br | · | 6% | · | · | i | i
COc1cc(/C=C2/SC(=O)NC2=O)ccc1OCc1ccccc1 | 26µM* | 24% | 17% | 0% | i | i
CCCCNC(=O)CN1C(=O)c2c(c3ccccc3n2C)C1c1ccc(OC)cc1 (stereo unspecified) | · | -34% | · | · | i | i
CCOc1cc(C2CC(=O)Nc3c2c(=O)nc(SCc2cccc(Cl)c2)n3C)ccc1O (stereo unspecified) | · | -13% | · | · | i | ?
COc1ccc(-c2nc3ccccc3o2)cc1NC(=O)c1ccc(N2CCC(C)CC2)c([N+](=O)[O-])c1 | · | 3% | · | · | · | ·
Cc1ccc(/C=N/NC(=O)CN(Cc2ccccc2)S(=O)(=O)c2ccc3c(c2)OCCO3)cc1 | 16% | 17% | ? | -2% | i | 5.8µM*
COc1ccc(CCNCC(O)COc2ccc(OC)cc2C(C)(C)C)cc1 (stereo unspecified) | ? | -1% | 23µM* | -2% | i | i
